For 40 sequences, binding signal results are on record in paper PMC13541613, “GHT-SELEX demonstrates unexpectedly high intrinsic sequence specificity and complex DNA binding of many human transcription factors”.

Sequence of ZNF721 DBD1 (Q8TF20 17-449): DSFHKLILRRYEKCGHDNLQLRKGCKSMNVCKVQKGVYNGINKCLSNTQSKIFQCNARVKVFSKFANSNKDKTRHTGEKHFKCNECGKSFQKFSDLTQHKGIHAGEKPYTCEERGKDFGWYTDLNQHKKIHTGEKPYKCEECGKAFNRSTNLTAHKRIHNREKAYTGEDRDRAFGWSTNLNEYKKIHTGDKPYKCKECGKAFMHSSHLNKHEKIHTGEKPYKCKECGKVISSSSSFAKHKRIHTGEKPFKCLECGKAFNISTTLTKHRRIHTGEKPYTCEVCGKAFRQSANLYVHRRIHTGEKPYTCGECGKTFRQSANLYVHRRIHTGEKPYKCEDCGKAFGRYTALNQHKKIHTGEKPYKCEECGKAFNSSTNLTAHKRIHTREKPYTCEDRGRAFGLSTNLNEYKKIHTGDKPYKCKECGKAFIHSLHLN
Sequence of ZNF721 full-length (Q8TF20 other isoform, or with tags, fused parts or gaps): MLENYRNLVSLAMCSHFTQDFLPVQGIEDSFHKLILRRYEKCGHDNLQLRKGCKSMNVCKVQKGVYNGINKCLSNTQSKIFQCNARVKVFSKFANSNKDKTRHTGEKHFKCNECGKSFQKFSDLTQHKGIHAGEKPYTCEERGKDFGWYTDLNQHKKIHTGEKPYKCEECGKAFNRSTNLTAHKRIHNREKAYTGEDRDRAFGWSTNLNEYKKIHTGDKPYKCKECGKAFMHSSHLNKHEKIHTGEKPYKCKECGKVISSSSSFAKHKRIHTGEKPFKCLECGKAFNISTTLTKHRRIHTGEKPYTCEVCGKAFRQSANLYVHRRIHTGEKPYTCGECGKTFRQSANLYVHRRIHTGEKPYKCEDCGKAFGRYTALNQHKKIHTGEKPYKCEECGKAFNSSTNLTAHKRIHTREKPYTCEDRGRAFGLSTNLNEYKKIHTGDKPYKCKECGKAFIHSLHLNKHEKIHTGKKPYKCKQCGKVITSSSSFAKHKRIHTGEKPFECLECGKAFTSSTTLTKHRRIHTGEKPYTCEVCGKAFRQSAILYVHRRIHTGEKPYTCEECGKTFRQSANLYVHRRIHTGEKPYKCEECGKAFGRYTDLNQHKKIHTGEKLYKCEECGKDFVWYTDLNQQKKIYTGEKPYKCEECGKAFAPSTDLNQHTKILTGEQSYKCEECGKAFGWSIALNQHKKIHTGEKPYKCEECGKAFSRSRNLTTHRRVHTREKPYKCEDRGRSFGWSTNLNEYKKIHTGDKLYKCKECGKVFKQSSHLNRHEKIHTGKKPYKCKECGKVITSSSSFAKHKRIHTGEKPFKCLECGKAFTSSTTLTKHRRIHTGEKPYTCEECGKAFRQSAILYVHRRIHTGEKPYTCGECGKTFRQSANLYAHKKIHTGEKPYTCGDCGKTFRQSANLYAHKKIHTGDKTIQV

The first test deals with ZNF721 full-length (Homo sapiens, UniProt Q8TF20-2 1-923). As to the kind of experiment: HT-SELEX; 20 mM HEPES pH 7, 140 mM KCl, 5 mM NaCl, 1 mM K2HPO4, 2 mM MgSO4, 100 uM EGTA, ZnSO4, 0.1% Tween20; room temperature, 1 h; high values mean tight binding. To be noted: protein: ivt; tags: eGFP (N-terminal); dsDNA, one strand shown. In a few lines:
(§1)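 Full-length or DNA-binding-domain forms of a tagged transcription factor were produced in HEK293 lysate or cell-free extract and immobilised on beads. Incubation with a randomized 40-base DNA library ran for 1 h at room temperature in HEPES/KCl low-stringency buffer with Tween20, after which bound DNA was washed, heat-eluted, PCR-amplified over successive cycles and Illumina-sequenced. Binding strength is given as the relative k-mer count in selected reads, higher for tighter binding.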
The sequence GCTTCTTTCC came in with a binding signal of 0.103 relative 10-mer count.
Still for that read-out and setting: for AGTGTTTCCA the value was 0.13 relative 10-mer count; for CCCCACACCA, 0.118 relative 10-mer count.
The same measure, in the same setting: then CAACCCCACC, with 0.149 relative 10-mer count; and AAAAAAAGAA, with 0.104 relative 10-mer count.
Still for that read-out and setting: then CACCCCCCGC, with 0.132 relative 10-mer count; and CCCTGCCCCC, with 0.166 relative 10-mer count; and AAAGCGTACC, with 0.109 relative 10-mer count.
CCCCGCCTCC registered a binding signal of 0.175 relative 10-mer count.
Still for that read-out and setting: then CCTCACCCCC, with 0.156 relative 10-mer count; and CCCTCCGCCC, with 0.192 relative 10-mer count; and CCCACACCCA, with 0.107 relative 10-mer count.
On the same count and under the same terms, for GCCCCCCGCC the value was 0.123 relative 10-mer count; for CCCCCTCACC, 0.149 relative 10-mer count; for GGGGGTGGGA, 0.205 relative 10-mer count.
The same measure, in the same setting: for CCACCCGCCC the value was 0.235 relative 10-mer count; for AGCGTCTCCA, 0.271 relative 10-mer count; for AAAAAAGCTC, 0.21 relative 10-mer count.
CCACCCCCGA returned a binding signal of 0.104 relative 10-mer count.
In the case of CCACGTCCCC, the binding signal came out at 0.11 relative 10-mer count.
Still for that read-out and setting: then CCCACCCAAC, with 0.172 relative 10-mer count; and CCCCCACCTC, with 0.198 relative 10-mer count.
Same read-out and setting: for GGTGGGTGGA the value was 0.13 relative 10-mer count; for CCAACCCCCA, 0.13 relative 10-mer count.
Still for that read-out and setting: for AGCGTATCCT the value was 0.146 relative 10-mer count.
CCACCCCGAC returned a binding signal of 0.136 relative 10-mer count.
Still for that read-out and setting: then CGCCCGCCCC, with 0.126 relative 10-mer count; and CCCCAACCCA, with 0.13 relative 10-mer count.
Same read-out and setting: for CACCCCCCAC the value was 0.248 relative 10-mer count; for GCCCCCCACC, 0.171 relative 10-mer count; for ACCCTCCACC, 0.127 relative 10-mer count.
The same measure, in the same setting: for GCACCCCACC the value was 0.104 relative 10-mer count; for CCCTCGCCCC, 0.167 relative 10-mer count.
CCCACCGTCC displayed a binding signal of 0.105 relative 10-mer count.
The same measure, in the same setting: for CCGAAAAAAA the value was 0.115 relative 10-mer count; for CCATCCCACC, 0.138 relative 10-mer count; for CCTCCCCCCC, 0.236 relative 10-mer count.
Same read-out and setting: for CCCCCCATCC the value was 0.15 relative 10-mer count; for CGCCCCCGCC, 0.132 relative 10-mer count; for AAAAAGCTAT, 0.425 relative 10-mer count.

Another test has as its target ZNF721 DBD1 (Homo sapiens, UniProt Q8TF20-2 29-461). The test is described as above. To be noted: protein: ivt; tags: eGFP (N-terminal); dsDNA, one strand shown. Summed up:
as §1
The sequence GCTTCTTTCC showed a binding signal of 0.0866 relative 10-mer count.
On the same count and under the same terms, for AGTGTTTCCA the value was 0.0113 relative 10-mer count.
Same read-out and setting: then CCCCACACCA, with 0.00417 relative 10-mer count; and CAACCCCACC, with 0.00454 relative 10-mer count.
As to AAAAAAAGAA, the binding signal was found to be 0.00867 relative 10-mer count.
Sequence CACCCCCCGC registered a binding signal of 0.00537 relative 10-mer count.
Still for that read-out and setting: then CCCTGCCCCC, with 0.00642 relative 10-mer count.
Still for that read-out and setting: for AAAGCGTACC the value was 0.0281 relative 10-mer count.
On the same count and under the same terms, for CCCCGCCTCC the value was 0.00738 relative 10-mer count.
CCTCACCCCC came in with a binding signal of 0.00683 relative 10-mer count.
Still for that read-out and setting: for CCCTCCGCCC the value was 0.00936 relative 10-mer count; for CCCACACCCA, 0.00468 relative 10-mer count.
Still for that read-out and setting: then GCCCCCCGCC, with 0.00477 relative 10-mer count; and CCCCCTCACC, with 0.00624 relative 10-mer count; and GGGGGTGGGA, with 0.0115 relative 10-mer count.
Sequence CCACCCGCCC gave a binding signal of 0.00922 relative 10-mer count.
AGCGTCTCCA yielded a binding signal of 0.0472 relative 10-mer count.
The same measure, in the same setting: for AAAAAAGCTC the value was 0.0749 relative 10-mer count; for CCACCCCCGA, 0.00298 relative 10-mer count; for CCACGTCCCC, 0.00376 relative 10-mer count.
CCCACCCAAC displayed a binding signal of 0.00679 relative 10-mer count.
The same measure, in the same setting: then CCCCCACCTC, with 0.00945 relative 10-mer count; and GGTGGGTGGA, with 0.00615 relative 10-mer count; and CCAACCCCCA, with 0.00486 relative 10-mer count.
On the same count and under the same terms, then AGCGTATCCT, with 0.0287 relative 10-mer count; and CCACCCCGAC, with 0.00404 relative 10-mer count.
On the same count and under the same terms, then CGCCCGCCCC, with 0.00408 relative 10-mer count; and CCCCAACCCA, with 0.00482 relative 10-mer count; and CACCCCCCAC, with 0.0103 relative 10-mer count.
Regarding GCCCCCCACC, the binding signal is 0.00693 relative 10-mer count.
Still for that read-out and setting: for ACCCTCCACC the value was 0.00482 relative 10-mer count; for GCACCCCACC, 0.00284 relative 10-mer count; for CCCTCGCCCC, 0.00702 relative 10-mer count.
The same measure, in the same setting: for CCCACCGTCC the value was 0.00449 relative 10-mer count.
The same measure, in the same setting: for CCGAAAAAAA the value was 0.0118 relative 10-mer count; for CCATCCCACC, 0.00697 relative 10-mer count.
CCTCCCCCCC had a binding signal of 0.0115 relative 10-mer count.
The same measure, in the same setting: then CCCCCCATCC, with 0.00509 relative 10-mer count; and CGCCCCCGCC, with 0.00523 relative 10-mer count.
Same read-out and setting: for AAAAAGCTAT the value was 0.225 relative 10-mer count.

Another test deals with ZNF721 DBD2 (Homo sapiens, UniProt Q8TF20-2 395-923). The test is described as above. As to conditions: protein: ivt; tags: eGFP (N-terminal); dsDNA, one strand shown. In a few lines: as §1
Sequence of ZNF721 DBD2 (Q8TF20 383-911): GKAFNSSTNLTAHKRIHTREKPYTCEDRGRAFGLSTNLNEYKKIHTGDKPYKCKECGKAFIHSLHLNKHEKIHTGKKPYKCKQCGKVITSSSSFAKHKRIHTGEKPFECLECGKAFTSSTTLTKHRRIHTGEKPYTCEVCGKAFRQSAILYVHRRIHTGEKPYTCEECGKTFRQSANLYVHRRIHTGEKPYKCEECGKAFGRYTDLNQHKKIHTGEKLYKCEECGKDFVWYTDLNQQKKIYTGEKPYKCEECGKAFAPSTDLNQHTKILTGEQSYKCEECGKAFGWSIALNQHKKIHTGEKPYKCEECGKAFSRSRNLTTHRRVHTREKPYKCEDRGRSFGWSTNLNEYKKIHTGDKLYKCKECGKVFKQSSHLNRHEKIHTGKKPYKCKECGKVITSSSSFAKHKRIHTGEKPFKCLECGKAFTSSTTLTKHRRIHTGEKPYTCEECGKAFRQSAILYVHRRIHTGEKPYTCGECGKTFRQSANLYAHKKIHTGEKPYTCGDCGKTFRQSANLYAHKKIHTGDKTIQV
GCTTCTTTCC gave a binding signal of 0.00156 relative 10-mer count.
Same read-out and setting: then AGTGTTTCCA, with 0.284 relative 10-mer count; and CCCCACACCA, with 0.00575 relative 10-mer count; and CAACCCCACC, with 0.00384 relative 10-mer count.
In turn, AAAAAAAGAA registered a binding signal of 0.0321 relative 10-mer count.
On the same count and under the same terms, for CACCCCCCGC the value was 0.00635 relative 10-mer count; for CCCTGCCCCC, 0.00264 relative 10-mer count.
Still for that read-out and setting: then AAAGCGTACC, with 0.0144 relative 10-mer count; and CCCCGCCTCC, with 0.00216 relative 10-mer count; and CCTCACCCCC, with 0.0018 relative 10-mer count.
Still for that read-out and setting: then CCCTCCGCCC, with 0.00491 relative 10-mer count.
The sequence CCCACACCCA displayed a binding signal of 0.00455 relative 10-mer count.
On the same count and under the same terms, for GCCCCCCGCC the value was 0.003 relative 10-mer count; for CCCCCTCACC, 0.00372 relative 10-mer count.
Sequence GGGGGTGGGA gave a binding signal of 0.00312 relative 10-mer count.
Consider CCACCCGCCC, for which the binding signal was 0.00443 relative 10-mer count.
Still for that read-out and setting: then AGCGTCTCCA, with 0.388 relative 10-mer count; and AAAAAAGCTC, with 0.00515 relative 10-mer count; and CCACCCCCGA, with 0.00264 relative 10-mer count.
Still for that read-out and setting: then CCACGTCCCC, with 0.00252 relative 10-mer count.
The same measure, in the same setting: for CCCACCCAAC the value was 0.0113 relative 10-mer count.
The sequence CCCCCACCTC came in with a binding signal of 0.00551 relative 10-mer count.
Still for that read-out and setting: for GGTGGGTGGA the value was 0.00611 relative 10-mer count; for CCAACCCCCA, 0.00168 relative 10-mer count.
Still for that read-out and setting: then AGCGTATCCT, with 0.192 relative 10-mer count; and CCACCCCGAC, with 0.0024 relative 10-mer count; and CGCCCGCCCC, with 0.00144 relative 10-mer count.
On the same count and under the same terms, for CCCCAACCCA the value was 0.00384 relative 10-mer count; for CACCCCCCAC, 0.00527 relative 10-mer count; for GCCCCCCACC, 0.00455 relative 10-mer count.
Sequence ACCCTCCACC yielded a binding signal of 0.00707 relative 10-mer count.
Same read-out and setting: for GCACCCCACC the value was 0.00491 relative 10-mer count; for CCCTCGCCCC, 0.00336 relative 10-mer count.
Regarding CCCACCGTCC, the binding signal turned out to be 0.00395 relative 10-mer count.
On the same count and under the same terms, for CCGAAAAAAA the value was 0.0585 relative 10-mer count.
The same measure, in the same setting: then CCATCCCACC, with 0.00575 relative 10-mer count.
The same measure, in the same setting: for CCTCCCCCCC the value was 0.00707 relative 10-mer count; for CCCCCCATCC, 0.00419 relative 10-mer count.
As for CGCCCCCGCC, the binding signal was found to be 0.00216 relative 10-mer count.
On the same count and under the same terms, for AAAAAGCTAT the value was 0.00192 relative 10-mer count.
